Data from the supplement of paper PMC3334620.
In all, about 33,000 sequences were measured (“E-score (-0.5 to 0.5)”: median about -0.011, highest 2% from about 0.28 on). The sample holds the highest values, similar sequences and a random draw of the others, so the mix is not that of the screen.

These sequences were tested against T1, Gcr1 (UniProt P07261) (assay: PBM E-score (8-mer binding enrichment) (E-score (-0.5 to 0.5)); higher = stronger / more preferred TF binding). Conditions: protein concentration: 100 nM; construct: GST-full length.
T1 sequence: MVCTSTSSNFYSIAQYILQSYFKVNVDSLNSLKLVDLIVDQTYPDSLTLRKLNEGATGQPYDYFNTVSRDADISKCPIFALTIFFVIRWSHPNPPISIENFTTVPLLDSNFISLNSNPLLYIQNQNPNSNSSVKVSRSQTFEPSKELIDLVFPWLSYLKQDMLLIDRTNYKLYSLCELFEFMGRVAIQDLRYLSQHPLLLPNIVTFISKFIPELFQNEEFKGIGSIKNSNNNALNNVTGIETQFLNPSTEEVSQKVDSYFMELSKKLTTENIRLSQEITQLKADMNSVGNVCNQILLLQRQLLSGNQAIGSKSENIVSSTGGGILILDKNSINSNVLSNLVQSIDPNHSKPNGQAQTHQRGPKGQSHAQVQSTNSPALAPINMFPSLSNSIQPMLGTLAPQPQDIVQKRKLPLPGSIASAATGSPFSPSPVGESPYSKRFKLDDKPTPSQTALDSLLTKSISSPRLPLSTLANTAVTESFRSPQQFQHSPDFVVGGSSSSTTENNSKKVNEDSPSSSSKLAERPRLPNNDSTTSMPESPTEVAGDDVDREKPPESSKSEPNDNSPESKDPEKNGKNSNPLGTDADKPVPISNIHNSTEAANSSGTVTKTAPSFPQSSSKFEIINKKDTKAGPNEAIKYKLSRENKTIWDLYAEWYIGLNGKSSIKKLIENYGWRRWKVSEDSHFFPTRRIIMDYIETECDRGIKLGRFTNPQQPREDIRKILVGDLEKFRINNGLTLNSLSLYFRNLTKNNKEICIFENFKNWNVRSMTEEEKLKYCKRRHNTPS
Procedure, shortened: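 For each ungapped eight-base word taken together with its reverse complement, the Universal PBM Analysis Suite assigned an E-score. Binding data came from GST-tagged yeast transcription factors, applied at about 100-200 nM, on universal all-10-mer Agilent arrays made double-stranded by primer extension. Fluorescent anti-GST marked bound protein, and scans were normalised with masliner.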

| Sequence | PBM E-score |
| --- | --- |
| CCAGCGTA | -0.178 |
| GCCTCTCA | -0.0769 |
| ATTTAGGA | 0.286 |
| CGGAAGCC | 0.451 |
| CGGGATCC | 0.371 |
| CTCGCGCC | -0.166 |
| GCACCATA | 0.228 |
| GGGTTCAA | -0.101 |
| AGCATAAT | -0.00272 |
| TCATTGGA | -0.0473 |
| ACACGTGG | 0.0635 |
| ACGGCTGC | -0.014 |
| GAAAACGC | -0.167 |
| AATGGATG | 0.134 |
| ACCGAACG | 0.0306 |
| AACGCTGC | 0.0719 |
| CGGCGTGC | -0.094 |
| TGGATCAA | -0.0326 |
| AGTAGCAA | 0.111 |
| ACGAAGCG | 0.0293 |
| ATCCAATA | 0.303 |
| GCAGCTAC | 0.267 |

| Sequence | PBM E-score |
| --- | --- |
| GGCGCCTA | 0.385 |
| AGGGGAAC | -0.00862 |
| AATTACAG | 0.283 |
| CTGGTATA | -0.0854 |
| CGTGGTAG | -0.133 |
| AATTTGAG | 0.137 |
| GGTATCTA | 0.292 |
| CAACGCTG | -0.0977 |
| ATGGCTTA | 0.0216 |
| AGCTTCGA | 0.0125 |
| ATATCCTC | -0.118 |
| CCCTGGCA | -0.00029 |
| TGAAGCCA | -0.0656 |
| GCTTCCAC | 0.42 |
| CCCTCTCA | -0.131 |
| GAAGTCAC | 0.00882 |
| AGGTTGCC | 0.28 |
| GGCGCCCA | 0.398 |
| CGCGTCCA | 0.245 |
| CTGGTGCA | 0.216 |
| ATACTGGC | 0.161 |
| CAAGCTAA | -0.177 |

| Sequence | PBM E-score |
| --- | --- |
| CCCGGGTA | -0.031 |
| CAGGTCAA | -0.173 |
| CCCGATGA | -0.0833 |
| GAAGAAGC | 0.318 |
| AAACAGAG | -0.244 |
| ACGTCCCA | -0.153 |
| CGTGCCGA | -0.0978 |
| CTGTCTTC | 0.00215 |
| TGCTCCCA | -0.0935 |
| CCAGATTC | 0.326 |
| CTCCGATC | -0.00026 |
| ATAAGAAG | 0.381 |
| GTAGCTAA | -0.0197 |
| AACGGAGG | -0.167 |
| CCCATTTC | -0.0272 |
| AGGCTCCA | 0.263 |
| CGGCGCTA | -0.00295 |
| CGCCGCAG | 0.103 |
| GCAGCCGC | 0.282 |
| AAGGCTGC | 0.302 |
| GTTCCAGA | 0.257 |
| GCTCGCGA | 0.0716 |

| Sequence | PBM E-score |
| --- | --- |
| AGGTAGTC | 0.072 |
| ACTGGGAT | 0.0877 |
| GTTACCCA | -0.141 |
| CCATGGGC | 0.0107 |
| ATGGCTTC | 0.3 |
| TACCAGCA | 0.0312 |
| CGGGACCG | -0.00477 |
| AATTCCAC | 0.191 |
| CAGAACCG | 0.106 |
| CATTTTAA | 0.252 |
| AAGCGCCT | 0.0782 |
| ATGGGGTA | -0.128 |
| CGGATGCA | 0.0929 |
| ATGCTACG | 0.0159 |
| AAAGAGAC | 0.0252 |
| ACTCAACA | 0.122 |
| AATGCTAC | -0.0602 |
| ATACAGGA | 0.308 |
| GTGTATAA | -0.0442 |
| ACAGGACG | 0.26 |
